Test results as given in PubChem BioAssay AID1159580 (chemical genetic matrix, 2015).
“And” between values parts separate entries of the source, which are not always exact repeats. Equal values may be shown once. About 2,000 (36%) of roughly 5,500 compounds were called active. About 18% were inconclusive and are not listed. The list shows a part of the results. A number with no mark means an inactive call. Cut-off read from the data, not from the text of the source: active = normalized growth mostly below about 0.91 (no sharp cut-off); inconclusive = no clear call, values can overlap the other calls; inactive = mostly above about 0.92.

Experiment: chemical genetic growth profiling, strain panel (AID 1159580);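 note: tested at 20 µM; growth read once vehicle control cultures reached saturation at 30 °C; 1 = growth at the plate median or of vehicle wells; lower values mean less growth of the strain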
Details: S. cerevisiae deletion strains, growth OD

With `CCC1(c2ccc(N)cc2)CCC(=O)NC1=O` (configuration not stated) the normalized growth (locus YAL021C, strain ccr4, hits give low values) was 0.981, the normalized growth (locus YAL026C, strain drs2, hits give low values) was 0.971 and the normalized growth (locus YAL030W, strain snc1, hits give low values) was 0.969. For the same molecule, the normalized growth (locus YAL040C, strain CLN3, hits give low values) was 0.987, the normalized growth (locus YBL061C, strain skt5, hits give low values) was 0.968 and the normalized growth (locus YBR009C, strain hhf1, hits give low values) was 0.984. For the same molecule, the normalized growth (locus YBR021W, strain FUR4, hits give low values) was 1.01, the normalized growth (locus YBR023C, strain chs3, hits give low values) was 0.979 and the normalized growth (locus YBR171W, strain sec66, hits give low values) was 0.957. The normalized growth (locus YBR229C, strain ROT2, hits give low values) was 0.995, the normalized growth (locus YBR231C, strain swc5, hits give low values) was 0.943 and the normalized growth (locus YBR279W, strain paf1, hits give low values) was 0.988. The normalized growth (locus YCL011C, strain gbp2, hits give low values) was 0.984, the normalized growth (locus YCL016C, strain dcc1, hits give low values) was 0.994 and the normalized growth (locus YCL029C, strain bik1, hits give low values) was 1. The normalized growth (locus YCL069W, strain vba3, hits give low values) was 0.956, the normalized growth (locus YCR088W, strain abp1, hits give low values) was 0.974 and the normalized growth (locus YDL005C, strain med2, hits give low values) was 0.955. It also gave a normalized growth (locus YDL035C, strain GPR1, hits give low values) of 1.04, a normalized growth (locus YDL040C, strain nat1, hits give low values) of 0.978 and a normalized growth (locus YDL074C, strain BRE1, hits give low values) of 0.994. It also gave a normalized growth (locus YDL101C, strain DUN1, hits give low values) of 1.01, a normalized growth (locus YDL134C, strain PPH21, hits give low values) of 1.02 and a normalized growth (locus YDL185W, strain tfp1, hits give low values) of 1.01. The normalized growth (locus YDL192W, strain arf1, hits give low values) was 0.996, the normalized growth (locus YDR001C, strain nth1, hits give low values) was 0.96 and the normalized growth (locus YDR069C, strain doa4, hits give low values) was 0.962. For the same molecule, the normalized growth (locus YDR101C, strain arx1, hits give low values) was 1.01, the normalized growth (locus YDR137W, strain rgp1, hits give low values) was 1.06 and the normalized growth (locus YDR150W, strain NUM1, hits give low values) was 1. For the same molecule, the normalized growth (locus YDR159W, strain sac3, hits give low values) was 0.979, the normalized growth (locus YDR162C, strain NBP2, hits give low values) was 1.03 and the normalized growth (locus YDR195W, strain ref2) was 0.926. It also gave a normalized growth (locus YDR297W, strain sur2, hits give low values) of 0.973, a normalized growth (locus YDR318W, strain mcm21, hits give low values) of 0.991 and a normalized growth (locus YDR334W, strain swr1, hits give low values) of 0.964. It also gave a normalized growth (locus YDR335W, strain msn5, hits give low values) of 0.959, a normalized growth (locus YDR363W, strain ESC2, hits give low values) of 1.01 and a normalized growth (locus YDR388W, hits give low values) of 0.999. The normalized growth (locus YDR392W, strain spt3, hits give low values) was 1.02, the normalized growth (locus YDR502C, strain sam2, hits give low values) was 0.999 and the normalized growth (locus YEL003W, strain gim4, hits give low values) was 0.957. For the same molecule, the normalized growth (locus YEL037C, strain rad23, hits give low values) was 0.951, the normalized growth (locus YEL061C, strain CIN8 (second series), hits give low values) was 0.961 and the normalized growth (locus YEL061C, strain CIN8, hits give low values) was 1.01. It also gave a normalized growth (locus YER002W, strain NOP16, hits give low values) of 0.977, a normalized growth (locus YER015W, strain faa2, hits give low values) of 0.966 and a normalized growth (locus YER016W, strain bim1, hits give low values) of 0.987. The normalized growth (locus YER110C, hits give low values) was 0.993, the normalized growth (locus YER111C, strain swi4, hits give low values) was 0.968 and the normalized growth (locus YER155C, strain BEM2 (second series), hits give low values) was 0.878. It also gave a normalized growth (locus YER155C, strain BEM2, hits give low values) of 0.999, a normalized growth (locus YER167W, strain BCK2, hits give low values) of 1 and a normalized growth (locus YFR010W, strain ubp6, hits give low values) of 0.945. It also gave a normalized growth (locus YGL078C, strain dbp3, hits give low values) of 0.992, a normalized growth (locus YGL086W, strain mad1, hits give low values) of 0.994 and a normalized growth (locus YGL167C, strain pmr1, hits give low values) of 0.961. The normalized growth (locus YGL173C, strain kem1, hits give low values) was 0.936, the normalized growth (locus YGL227W, strain vid30, hits give low values) was 0.976 and the normalized growth (locus YGL240W, strain doc1, hits give low values) was 0.876 (active). It also gave a normalized growth (locus YGL248W, strain PDE1, hits give low values) of 0.999, a normalized growth (locus YGL253W, strain hxk2, hits give low values) of 0.967 and a normalized growth (locus YGR078C, strain PAC10, hits give low values) of 0.997. It also gave a normalized growth (locus YGR135W, strain pre9, hits give low values) of 0.991, a normalized growth (locus YGR252W, strain gcn5, hits give low values) of 0.992 and a normalized growth (locus YHR013C, strain ard1, hits give low values) of 0.956. The normalized growth (locus YHR027C, strain rpn1, hits give low values) was 0.981, the normalized growth (locus YHR030C, strain SLT2, hits give low values) was 1 and 0.997 and the normalized growth (locus YHR079C, strain IRE1 (second series), hits give low values) was 0.995. The normalized growth (locus YHR079C, strain IRE1, hits give low values) was 1.04, the normalized growth (locus YHR094C, strain hxt1, hits give low values) was 0.995 and the normalized growth (locus YHR129C, strain ARP1, hits give low values) was 0.999. It also gave a normalized growth (locus YHR142W, strain chs7, hits give low values) of 0.932, a normalized growth (locus YHR200W, strain rpn10, hits give low values) of 0.999 and a normalized growth (locus YIL066C, strain RNR3, hits give low values) of 1.03. The normalized growth (locus YIL073C, strain SPO22, hits give low values) was 1.03, the normalized growth (locus YIL125W, strain kgd1, hits give low values) was 0.998 and the normalized growth (locus YIR030C, strain dcg1, hits give low values) was 0.995. The normalized growth (locus YJL092W, strain hpr5, hits give low values) was 0.952, the normalized growth (locus YJL095W, strain BCK1 (second series), hits give low values) was 0.97 and the normalized growth (locus YJL095W, strain BCK1, hits give low values) was 0.995 and 1.03. For the same molecule, the normalized growth (locus YJL115W, strain asf1, hits give low values) was 0.949, the normalized growth (locus YJL129C, strain trk1, hits give low values) was 0.928 and the normalized growth (locus YJL134W, strain LCB3, hits give low values) was 1. For the same molecule, the normalized growth (locus YJL154C, strain vps35, hits give low values) was 0.967, the normalized growth (locus YJL164C, strain tpk1, hits give low values) was 0.998 and the normalized growth (locus YJL166W, strain qcr8, hits give low values) was 0.913. For the same molecule, the normalized growth (locus YJL168C, strain set2, hits give low values) was 0.988, the normalized growth (locus YJL187C, strain SWE1 (second series), hits give low values) was 0.993 and the normalized growth (locus YJL187C, strain SWE1, hits give low values) was 0.959. The normalized growth (locus YJR043C, strain POL32, hits give low values) was 1.02 and the normalized growth (locus YJR066W, strain TOR1, hits give low values) was 0.973.
